Potency estimated from few doses data for 9 molecules are collected here from publication PMC11062922 (Nature Chemical Biology, 2023).

Read-outs that look alike come from different tables or passages of the source.

For one experiment, the system named is AAK1. Also on record: species or system human, MV4-11 + K-562 + COLO205 + SK-N-BE2 + OVCAR-8. The settings on record: read-out: apparent Kd, n = 1.
Another experiment concerns BMP2K. Set-up: species or system human, MV4-11 + K-562 + COLO205 + SK-N-BE2 + OVCAR-8. To be noted: read-out: apparent Kd, compound concentrations: 100 nM and 1000 nM (sheet 'Samples'), n = 1.
A further experiment addresses Q6ZSR9 (human, UniProt Q6ZSR9). Set-up: species or system MV4-11 + K-562 + COLO205 + SK-N-BE2 + OVCAR-8. To be noted: read-out: apparent Kd, n = 1.
The next experiment relates to CLK4. Set-up: species or system human, MV4-11 + K-562 + COLO205 + SK-N-BE2 + OVCAR-8. The settings on record: read-out: apparent Kd, compound concentrations: 100 nM and 1000 nM (sheet 'Samples'), n = 1.
The subject of the next experiment is PKN1. Set-up: species or system human, MV4-11 + K-562 + COLO205 + SK-N-BE2 + OVCAR-8. The settings on record: read-out: apparent Kd; compound concentrations: 100 nM and 1000 nM (sheet 'Samples'), CATDS: 2.3359167172179899E-2; n = 1.
A further experiment has as its system CLK1. Set-up: species or system human, MV4-11 + K-562 + COLO205 + SK-N-BE2 + OVCAR-8. The settings on record: read-out: apparent Kd, compound concentrations: 100 nM and 1000 nM (sheet 'Samples'), n = 1.
For a further experiment, the system named is FLT4. Set-up: species or system human, MV4-11 + K-562 + COLO205 + SK-N-BE2 + OVCAR-8. To be noted: read-out: apparent Kd; compound concentrations: 100 nM and 1000 nM (sheet 'Samples'), CATDS: 1.8307563949858899E-2; n = 1.
The test system of another experiment is GSK3A. Also on record: species or system human, MV4-11 + K-562 + COLO205 + SK-N-BE2 + OVCAR-8. The settings on record: read-out: apparent Kd, n = 1.
Another experiment relates to GSK3B. Set-up: species or system human, MV4-11 + K-562 + COLO205 + SK-N-BE2 + OVCAR-8. To be noted: read-out: apparent Kd, n = 1.
For a further experiment, the system named is NUAK1. Set-up: species or system human, MV4-11 + K-562 + COLO205 + SK-N-BE2 + OVCAR-8. The settings on record: read-out: apparent Kd; compound concentrations: 100 nM and 1000 nM (sheet 'Samples'), CATDS: 5.2338687670537398E-2; n = 1.
The subject of the next experiment is PAK4. Also on record: species or system human, MV4-11 + K-562 + COLO205 + SK-N-BE2 + OVCAR-8. The settings on record: read-out: apparent Kd; compound concentrations: 100 nM and 1000 nM (sheet 'Samples'), CATDS: 2.0251882597793001E-2; n = 1.
The next experiment has as its system CSNK2A1;CSNK2A3. Also on record: species or system human, MV4-11 + K-562 + COLO205 + SK-N-BE2 + OVCAR-8. To be noted: read-out: apparent Kd, compound concentrations: 100 nM and 1000 nM (sheet 'Samples'), n = 1.
The subject of another experiment is CSNK2A2. Set-up: species or system human, MV4-11 + K-562 + COLO205 + SK-N-BE2 + OVCAR-8. To be noted: read-out: apparent Kd, compound concentrations: 100 nM and 1000 nM (sheet 'Samples'), n = 1.
Another experiment deals with GAK. Set-up: species or system human, MV4-11 + K-562 + COLO205 + SK-N-BE2 + OVCAR-8. To be noted: read-out: apparent Kd; compound concentrations: 100 nM and 1000 nM (sheet 'Samples'), CATDS: 2.8408815024035201E-2; n = 1.
The next experiment concerns MELK. Set-up: species or system human, MV4-11 + K-562 + COLO205 + SK-N-BE2 + OVCAR-8. To be noted: read-out: apparent Kd; compound concentrations: 100 nM and 1000 nM (sheet 'Samples'), CATDS: 2.6674495002574999E-2; n = 1.
Where [1] appears, read: compound concentrations:100 nM and 1000 nM (sheet 'Samples').

Sequence of Q6ZSR9 (Q6ZSR9 whole entry, looked up): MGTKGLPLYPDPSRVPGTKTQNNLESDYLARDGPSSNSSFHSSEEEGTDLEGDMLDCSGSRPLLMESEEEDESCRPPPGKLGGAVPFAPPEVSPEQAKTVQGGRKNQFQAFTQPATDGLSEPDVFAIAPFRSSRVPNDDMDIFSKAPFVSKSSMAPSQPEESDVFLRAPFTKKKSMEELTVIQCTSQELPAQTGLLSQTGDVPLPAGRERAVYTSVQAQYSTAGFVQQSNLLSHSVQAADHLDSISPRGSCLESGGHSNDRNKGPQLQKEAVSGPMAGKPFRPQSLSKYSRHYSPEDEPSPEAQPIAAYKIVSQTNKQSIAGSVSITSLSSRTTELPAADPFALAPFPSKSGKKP

On to `Cc1cc(-c2ccnc(Nc3cccc(C#N)c3)n2)cc(C)c1O` [GSK1440913A], for which the potency estimated from few doses in the experiment with AAK1 (compound concentrations: 100 nM and 1000 nM (sheet 'Samples'), CATDS: 0.22953291556049499) is 0.12 µM; with BMP2K (CATDS: 0.10539472264710199), 0.564 µM; with Q6ZSR9 (compound concentrations: 100 nM and 1000 nM (sheet 'Samples'), CATDS: 0.240078758272596), 0.111 µM.
On to `NC(=O)c1cc(-c2ccccc2)cc2c(C3CCNCC3)c[nH]c12` [GSK301362A], for which the potency estimated from few doses in the experiment on AAK1 (setting [1]) was 1.98 µM.
For `Cl.Cl.NC(CNC(=O)c1cc(Br)c(-c2ccnc3[nH]ccc23)s1)c1ccccc1.NC(CNC(=O)c1cc(Br)c(-c2ccnc3[nH]ccc23)s1)c1ccccc1` (stereo not drawn) [GSK1322949A], the potency estimated from few doses with AAK1 (compound concentrations: 100 nM and 1000 nM (sheet 'Samples'), CATDS: 3.1655313708127797E-2) is 1.07 µM; in the experiment with BMP2K (CATDS: 4.4675050363511E-2), 0.552 µM; in the experiment with CLK4 (CATDS: 3.1125873030522201E-2), 1.12 µM; with PKN1, 2.38 µM; with Q6ZSR9 (compound concentrations: 100 nM and 1000 nM (sheet 'Samples'), CATDS: 3.14131871336574E-2) it was 1.09 µM.
Consider `COc1cc(Nc2nccc(-c3cnn4ncccc34)n2)cc(OC)c1` [GW801372X], for which the potency estimated from few doses is 0.184 µM with AAK1 (compound concentrations: 100 nM and 1000 nM (sheet 'Samples'), CATDS: 3.8573145954119099E-2); 1.82 µM in the experiment with BMP2K (CATDS: 1.7916348880173499E-2); 0.0182 µM in the experiment with CLK1 (CATDS: 0.124159144382542); 0.0266 µM in the experiment with CLK4 (CATDS: 0.10081286200227101); 1.65 µM with FLT4; 0.929 µM in the experiment on GSK3A (compound concentrations: 100 nM and 1000 nM (sheet 'Samples'), CATDS: 2.1356053852556199E-2). Further, the potency estimated from few doses in the experiment with GSK3B (compound concentrations: 100 nM and 1000 nM (sheet 'Samples'), CATDS: 3.2546275447974102E-2) is 0.277 µM; in the experiment on NUAK1, 0.0945 µM; with PAK4, 1.12 µM; with Q6ZSR9 (compound concentrations: 100 nM and 1000 nM (sheet 'Samples'), CATDS: 3.9611085380352497E-2) it was 0.173 µM.
`CNCc1ccc(-c2cc(-c3nc(-c4ccc(S(=O)(=O)C(C)C)cc4)cnc3N)on2)cc1` [VE-822]: the potency estimated from few doses was 1.85 µM in the experiment with AAK1 (setting [1]), 0.684 µM in the experiment on GSK3A (setting [1]), 0.81 µM in the experiment with GSK3B (setting [1]) and 1.24 µM with Q6ZSR9 (setting [1]).
On to `FC(F)(F)c1ccc(-c2ncn(CCCN3CCOCC3)c2-c2ccncc2)cc1` [SB-217780], for which, in the experiment on AAK1 (compound concentrations: 100 nM and 1000 nM (sheet 'Samples'), CATDS: 0.194449602003399), the potency estimated from few doses is 1.89 µM.
In the case of `COc1cc(Nc2nccc(N3CCC(NC(=O)c4cccc(NC(C)=O)c4)C3)n2)cc(OC)c1OC` (stereo not drawn) [GSK1379754A], the potency estimated from few doses in the experiment with AAK1 (compound concentrations: 100 nM and 1000 nM (sheet 'Samples'), CATDS: 0.175205708840038) is 0.41 µM; in the experiment with Q6ZSR9 (compound concentrations: 100 nM and 1000 nM (sheet 'Samples'), CATDS: 0.171045295105965), 0.426 µM.
`O=C1N=C(NCc2cccs2)O/C1=C\c1ccc2ncccc2c1` [RO4624208-000]: the potency estimated from few doses in the experiment with AAK1 (compound concentrations: 100 nM and 1000 nM (sheet 'Samples'), CATDS: 0.10731748351682301) was 0.135 µM; with BMP2K (CATDS: 4.6084247955460698E-2), 1.92 µM; in the experiment with CLK1 (CATDS: 0.227495449578137) it was 0.0237 µM; in the experiment with CLK4 (CATDS: 0.59916054369274396), 0.00427 µM; in the experiment on CSNK2A1;CSNK2A3 (CATDS: 6.2614032961525998E-2) it was 0.629 µM; in the experiment on CSNK2A2 (CATDS: 6.3902524713508005E-2), 0.59 µM. Besides, the potency estimated from few doses in the experiment with Q6ZSR9 (compound concentrations: 100 nM and 1000 nM (sheet 'Samples'), CATDS: 0.11947964791327) was 0.103 µM.
Regarding `c1ccc(-c2n[nH]cc2Nc2ccnc3ccccc23)nc1` [GW694077X], the potency estimated from few doses with AAK1 (compound concentrations: 100 nM and 1000 nM (sheet 'Samples'), CATDS: 0.15981280907647699) was 0.0229 µM; with BMP2K (CATDS: 0.12898106830803699), 0.0316 µM; in the experiment on CLK1 (CATDS: 6.3259021647505201E-2), 0.116 µM; with CLK4 (CATDS: 2.8276062957920199E-2), 0.948 µM; with CSNK2A1;CSNK2A3 (CATDS: 2.9027112719044901E-2), 0.87 µM; in the experiment with CSNK2A2 (CATDS: 2.7289326995804501E-2), 1.07 µM. The potency estimated from few doses is 0.933 µM with GAK; 1.15 µM with MELK; 0.0221 µM with Q6ZSR9 (compound concentrations: 100 nM and 1000 nM (sheet 'Samples'), CATDS: 0.16373298432482).
